Screening data as filed in PubChem.
ALOX12 inh – blocks human arachidonate 12S-lipoxygenase; P18054; purified 12hLO, xylenol orange hydroperoxide absorbance; Potency, µM (doses to about 108 µM), most hits filed as inhibitors; 1.1% of 580,000 active
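Hydroperoxide product was detected by ferrous iron/xylenol orange as the 573 to 405 nm absorbance ratio. Arachidonic acid at 40 uM (final) was turned over for 30 min at room temperature by 150 nM human 12hLO, pH 7.0 Hepes buffer, after 15 min compound preincubation.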
Pol beta inh – DNA polymerase beta (human) inhibition. Pol beta primer extension/strand displacement, fluorescence kinetic. Potency, µM (highest dose often 114 µM), hits mostly inhibitors. 1.3% of 340,000 active
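Homogeneous kinetic assay of primer extension and strand displacement by 10 nM Pol beta, preincubated 15 min at room temperature with compound before 50 nM substrate (final) was added. Read at 0 and 10 min; four-parameter Hill fit.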
Pol kappa inh – blocks human DNA polymerase kappa activity | AID 588579 | Q9UBT6 | purified Pol kappa, fluorescent DNA synthesis assay, 10 min | Potency, µM (titrated, usually from 107 µM), most hits filed as inhibitors | 0.53% of 400,000 active
Target sequence (Q9UBT6 whole entry, looked up): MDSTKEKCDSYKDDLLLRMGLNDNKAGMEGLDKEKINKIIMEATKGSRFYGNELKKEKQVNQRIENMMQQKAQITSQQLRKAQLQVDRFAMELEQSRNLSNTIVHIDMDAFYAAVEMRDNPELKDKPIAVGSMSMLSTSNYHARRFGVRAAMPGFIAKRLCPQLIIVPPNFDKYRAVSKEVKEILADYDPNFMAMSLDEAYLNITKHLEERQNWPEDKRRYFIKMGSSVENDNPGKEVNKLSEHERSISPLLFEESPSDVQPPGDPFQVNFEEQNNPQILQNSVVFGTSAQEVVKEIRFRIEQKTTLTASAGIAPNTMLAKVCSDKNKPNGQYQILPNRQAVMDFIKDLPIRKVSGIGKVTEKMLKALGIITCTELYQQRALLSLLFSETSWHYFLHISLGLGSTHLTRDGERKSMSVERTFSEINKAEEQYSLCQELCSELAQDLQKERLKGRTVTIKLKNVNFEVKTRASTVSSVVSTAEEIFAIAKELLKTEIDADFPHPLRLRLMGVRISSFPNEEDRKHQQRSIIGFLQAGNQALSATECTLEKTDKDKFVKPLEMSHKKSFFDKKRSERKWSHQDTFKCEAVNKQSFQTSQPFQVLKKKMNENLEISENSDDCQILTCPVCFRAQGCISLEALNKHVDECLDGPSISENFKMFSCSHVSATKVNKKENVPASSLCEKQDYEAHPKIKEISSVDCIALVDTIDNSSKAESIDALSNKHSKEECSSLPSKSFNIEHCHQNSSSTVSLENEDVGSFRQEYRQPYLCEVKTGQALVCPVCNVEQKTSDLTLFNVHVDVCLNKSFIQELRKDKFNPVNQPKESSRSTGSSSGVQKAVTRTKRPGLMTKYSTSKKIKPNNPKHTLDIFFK
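Inhibition of 10 nM Pol kappa is measured by a fluorescent read-out at 0 and 10 min following addition of 50 nM substrate (final), with a 15-min room-temperature compound preincubation.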
POLH inh – DNA polymerase eta (human) inhibition | Q9Y253 | recombinant Pol eta, fluorescent DNA replication assay | Potency, µM (series often up to 114 µM), hits mostly inhibitors | 1.2% of 390,000 active | AID 588591
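Fluorescent replication assay: 50 nM final substrate added after a 15 min room-temperature compound preincubation with 10 nM enzyme. Signal taken at 0 min and again at 10 min.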
Pol iota inh – DNA polymerase iota (human) inhibition; Q9UNA4; Pol iota fluorescent replication assay, 10 min; Potency, µM (series often up to 115 µM), actives largely listed as inhibitors; 1% of 390,000 active; AID 588590
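Pol iota at 10 nM preincubated 15 min with compounds at room temperature; reaction started with fluorescent substrate, 50 nM final. Fluorescence read kinetically at 0 and 10 min; buffer-only wells as negative control.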
PI5P4K alpha inh – PI5P4K alpha (human) kinase inhibition; 1.2% of 330,000 active; PI5P4Kalpha enzyme, ADP-Glo luminescence, 60 min; active compounds read low; P48426; max response, %; active = max response of -50% or lower; inconclusive = between -30% and -50%; inactive = -30% or higher; also: value at the top dose of about 77 µM
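Enzyme plus substrate dispensed, test compounds pinned in, then ATP (5 microM final) added. After 60 min at RT, ADP-Glo reagent 1 for 45 min and reagent 2 for 30 min preceded luminescence imaging.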
Numbers stand for hits; [ ] = remark or other dose. Only some compounds are listed: those with a hit (about 2.9% of all), similar ones and a draw of the others. Unless noted, calls follow the shape of the dose curve; as a rule, active = well fitted inhibition curve with a large enough effect; inconclusive = small, poorly fitted or top-dose-only effect, or another doubt; inactive = no such curve, though single readings can be large or run the other way.

`COc1ccccc1NS(=O)(=O)c1cc(N)ccc1N1CCCC1` gave ALOX12 inh inconclusive, Pol kappa inh inactive, POLH inh inactive, Pol iota inh 79µM and PI5P4K alpha inh inconclusive.
CN(C)c1ccc(C=Nc2ccc(O)cc2)cc1 was read as ALOX12 inh inactive.
`NS(=O)(=O)c1ccc(-c2ccc(/C=C3\NC(=S)NC3=O)o2)cc1` gave ALOX12 inh inconclusive, Pol beta inh inactive, Pol kappa inh 50µM, POLH inh 79µM, Pol iota inh 10µM and PI5P4K alpha inh -66.
`O=[N+]([O-])c1ccc2nonc2c1Nc1ccccc1Cl` gave ALOX12 inh inactive.
`C[N+](C)(C)CCN(Cc1ccc(Cl)cc1)c1ccccn1` gave ALOX12 inh 16µM, Pol beta inh inactive, Pol kappa inh inactive, POLH inh inactive, Pol iota inh inactive and PI5P4K alpha inh inactive.
Screening Cc1cc(=O)c2c(O)c3c(O)cc(O)c4c5c(O)cc(O)c6c(O)c7c(=O)cc(C)c8c1c2c(c34)c(c65)c78 returned ALOX12 inh inconclusive and Pol kappa inh 10µM.
For Cc1nn(Cc2ccc(Cl)cc2)c(C)c1NC(=O)CCCn1nc([N+](=O)[O-])c(Cl)c1C the results were ALOX12 inh inactive, Pol beta inh 89µM, Pol kappa inh inactive, POLH inh inactive, Pol iota inh inactive and PI5P4K alpha inh inactive.
Screening O=c1[nH]c(=S)[nH]c(-c2ccccc2)c1Cc1c(O)ccc2ccccc12 returned Pol kappa inh inactive.
`COC(=O)C1=CN(c2cccc(C(F)(F)F)c2)C=C(C(=O)OC)C1c1ccc(Cl)cc1` gave ALOX12 inh inactive.
`CCOC(=O)C1C(=O)C=C(c2ccco2)CC1c1ccccc1` (centres undefined) gave ALOX12 inh 11µM.
Screening O=C1C=CC(O)(c2cc(=O)c3c(O)cc(O)cc3o2)C=C1 returned ALOX12 inh inactive, Pol beta inh inactive, Pol kappa inh inactive, POLH inh inconclusive, Pol iota inh 6.31µM and PI5P4K alpha inh inconclusive.
For CC(C)(C)NC(=O)C(c1ccccc1)n1c(=O)c(-c2ccco2)nc2ccccc21 (centres undefined) the results were ALOX12 inh inconclusive and PI5P4K alpha inh -53.9.
For Cc1oc(-c2cccs2)nc1CC(=O)NCCc1cccs1 the results were ALOX12 inh inactive.
`CCN1C(=O)S/C(=C/c2c(OCc3ccc(C(=O)O)cc3)ccc3ccccc23)C1=O` gave ALOX12 inh inactive, Pol beta inh 50.1µM, Pol kappa inh inactive, POLH inh inactive, Pol iota inh inactive and PI5P4K alpha inh inactive.
Screening CC(Sc1ncnc2ccccc12)C(=O)Nc1ccc2c(c1)OCO2 (centres undefined) returned ALOX12 inh inactive, Pol beta inh inactive, Pol kappa inh inactive, POLH inh inactive, Pol iota inh inactive and PI5P4K alpha inh inactive.
Screening N#CC1=C(N)SC(N)=C(C#N)C1Cc1ccccc1 returned ALOX12 inh inconclusive, Pol beta inh inactive, Pol kappa inh inactive, POLH inh inactive, Pol iota inh inactive and PI5P4K alpha inh -52.
`CC(=O)Nc1ccc(-n2cc(-c3ccccc3)[nH]c2=S)cc1` gave ALOX12 inh 28µM, Pol beta inh inactive, Pol kappa inh inactive, POLH inh inactive, Pol iota inh inactive and PI5P4K alpha inh inactive.
For COc1ccc(S(=O)(=O)N2CCCC(Cc3noc(-c4ccccc4)n3)C2)cc1 (centres undefined) the results were ALOX12 inh inactive.
Cc1ccccc1Nc1c(-c2ccc(Cl)s2)nc2c(C)cccn12 was read as ALOX12 inh inconclusive, Pol beta inh 11µM, Pol kappa inh inactive, POLH inh inactive and Pol iota inh inactive.
For CCOC(=O)N1CCC(NC(=O)c2cc3cc(F)ccc3[nH]2)CC1 the results were ALOX12 inh inactive.
For O=C1NC(c2ccc(Br)cc2)=N/C1=C/c1ccco1 the results were ALOX12 inh inconclusive, Pol beta inh inconclusive, Pol kappa inh inactive, POLH inh inactive, Pol iota inh inactive and PI5P4K alpha inh inactive.
Screening O=C1NCc2ccccc2CC12CCN(Cc1ccc([N+](=O)[O-])cc1)C2 (centres undefined) returned ALOX12 inh 50µM.
Cc1ccc(N/N=C/c2ccc(C#N)cc2)cc1Cl was read as ALOX12 inh 3.2µM.
COc1ccc(OCC(=O)OCc2cc(=O)n3nc(C4CCCCC4)sc3n2)cc1 was read as ALOX12 inh inactive, Pol beta inh 45µM, Pol kappa inh inactive, POLH inh inactive and Pol iota inh inconclusive.
`COc1ccc(-c2cc3ccc(OC(=O)c4ccco4)cc3oc2=O)cc1` gave ALOX12 inh inactive.
`Cc1nc(C)c(CCC(=O)Nc2cc(Cl)ccc2Cl)c(=O)[nH]1` gave ALOX12 inh inactive.
`Cc1ccc(S(=O)(=O)Nc2ccc3ccccc3c2[N+](=O)[O-])cc1` gave ALOX12 inh inconclusive, Pol kappa inh inactive, POLH inh inactive, Pol iota inh inactive and PI5P4K alpha inh inactive.
Screening C#CCOCCOCCOCCNc1nc(N2CCN(C(=O)CCCCCCCCCCNC(=O)[C@H](CCC(=O)O)n3cc(CCCCCN)nn3)CC2)nc(N2CCN(C(=O)CCCCCCCCCCNC(=O)[C@@H]([C@H](C)O)n3cc(C)nn3)CC2)n1 returned Pol kappa inh inactive, POLH inh inactive, Pol iota inh inconclusive and PI5P4K alpha inh inactive.
For CCc1cccc(C)c1NC(=O)CN(C)S(=O)(=O)c1ccc(-c2ccc(=O)[nH]n2)s1 the results were ALOX12 inh inactive, Pol beta inh inactive, Pol kappa inh inactive, POLH inh inactive, Pol iota inh inactive and PI5P4K alpha inh inactive.
`CC(=O)Nc1ccc(NC(=O)CCc2nc3sc4c(c3c(=O)[nH]2)CCCC4)cc1` gave ALOX12 inh inactive, Pol kappa inh inactive, POLH inh inconclusive, Pol iota inh 40µM and PI5P4K alpha inh inconclusive.
Screening CCOc1ccc(NC(=O)c2cc3n(n2)CC(c2ccc(Cl)cc2)OC3)cc1 (centres undefined) returned ALOX12 inh inactive.
`COc1ccc(NC(=O)C(c2cccc3ccccc23)n2c(=O)c(-c3ccco3)nc3ccccc32)cc1` (centres undefined) gave ALOX12 inh inactive and PI5P4K alpha inh inactive.
`CC(=O)[C@]1(O)Cc2c(O)c3c(c(O)c2[C@@H](O[C@H]2C[C@H](N)[C@H](O)[C@H](C)O2)C1)C(=O)c1c(O)cccc1C3=O` gave Pol kappa inh 10µM.
For O=C(Nc1cc(F)cc(F)c1)Nc1cccc(-c2ccc(N3CCOCC3)nn2)c1 the results were ALOX12 inh inactive.
Screening O=C(NCC(c1ccco1)N1CCc2ccccc2C1)c1ccc(Cl)cc1 (centres undefined) returned ALOX12 inh 14µM, Pol kappa inh inactive, POLH inh inactive, Pol iota inh inactive and PI5P4K alpha inh inactive.
